Screening data (PubChem)
TDP1 block: qHTS Assay for Inhibitors of Tyrosyl-DNA Phosphodiesterase (TDP1); Potency, µM (highest dose often 130 µM), for the others: at the top dose activity change, negative = inhibition, most hits filed as inhibitors; recombinant TDP1, AlphaScreen DNA substrate cleavage; actives 0.28% (n = 350,000); AID 485290, 2010; further: on the % scale 0 is the no-effect control and ±100 the full control effect; nearly all actives have a fitted effect of over 40% in size
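Steps: enzyme plus compound, 15 min RT; add biotin/phosphotyrosine-FITC oligonucleotide (15 nM final), react 5 min; add donor/acceptor beads (10 ug/ml final), 10 min; read AlphaScreen. Tdp1 at 1 nM final.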
POLB inh: qHTS Assay for Inhibitors of DNA Polymerase Beta. AID 485314, 2010. actives 1.3% (n = 340,000). Pol beta primer extension/strand displacement, fluorescence kinetic. Potency, µM (top dose mostly 114 µM), for inactives: at the top dose activity change, negative = inhibition, most hits filed as inhibitors. P06746; further: on the % scale 0 is the no-effect control and ±100 the full control effect
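Pol beta (10 nM) was preincubated with compound for 15 min at room temperature. The reaction was then started with 50 nM substrate and read immediately and after a further 10 min at room temperature.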
FEN1 inhibitor: qHTS Assay for the Inhibitors of Human Flap endonuclease 1 (FEN1); Recombinant FEN1 flap cleavage, fluorescence, 15 min; Potency, µM (top dose mostly 114 µM), for inactives: top-dose activity change, negative = inhibition, most hits filed as inhibitors; actives 0.35% (n = 390,000); further: on the % scale 0 is the no-effect control and ±100 the full control effect; nearly all actives have a fitted effect of over 65% in size
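Steps: FEN1 (10 nM) dispensed; compound added by pin tool; 15 min at room temperature; substrate added to 50 nM final; reads at 0 min and 15 min; data normalized and fitted (four-parameter Hill).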
POLI inh: qHTS for Inhibitors of Polymerase Iota; DNA polymerase iota (Homo sapiens), Q9UNA4; Pol iota fluorescent replication assay, 10 min; Potency, µM (highest dose often 115 µM), inactives show at the highest dose activity, negative = inhibition, actives largely listed as inhibitors; actives 1% (n = 390,000)
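Fluorescent replication assay read twice, at 0 min and 10 min after adding 50 nM (final) substrate. Enzyme (10 nM) and compounds were first incubated 15 min at room temperature; enzyme-free buffer wells were negative controls.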
POLK inh: qHTS for Inhibitors of Polymerase Kappa. purified Pol kappa, fluorescent DNA synthesis assay, 10 min. Potency, µM (titrated, usually from 107 µM), without a hit: at the highest dose activity, negative = inhibition, actives largely listed as inhibitors. actives 0.53% (n = 400,000). AID 588579, 2011; further: on the % scale 0 is the no-effect control and ±100 the full control effect
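10 nM Pol kappa preincubated 15 min at room temperature with compounds, then reaction started with substrate at 50 nM final. Fluorescence read kinetically at 0 and 10 min; buffer-only wells served as negative control.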
POLH inh: qHTS for Inhibitors of Polymerase Eta; Potency, µM (titrated, usually from 114 µM), inactives show top-dose activity change, negative = inhibition, usual class: inhibitors; actives 1.2% (n = 390,000); AID 588591, 2011; recombinant Pol eta, fluorescent DNA replication assay; further: on the % scale 0 is the no-effect control and ±100 the full control effect
Target sequence (Q9Y253 whole entry, looked up): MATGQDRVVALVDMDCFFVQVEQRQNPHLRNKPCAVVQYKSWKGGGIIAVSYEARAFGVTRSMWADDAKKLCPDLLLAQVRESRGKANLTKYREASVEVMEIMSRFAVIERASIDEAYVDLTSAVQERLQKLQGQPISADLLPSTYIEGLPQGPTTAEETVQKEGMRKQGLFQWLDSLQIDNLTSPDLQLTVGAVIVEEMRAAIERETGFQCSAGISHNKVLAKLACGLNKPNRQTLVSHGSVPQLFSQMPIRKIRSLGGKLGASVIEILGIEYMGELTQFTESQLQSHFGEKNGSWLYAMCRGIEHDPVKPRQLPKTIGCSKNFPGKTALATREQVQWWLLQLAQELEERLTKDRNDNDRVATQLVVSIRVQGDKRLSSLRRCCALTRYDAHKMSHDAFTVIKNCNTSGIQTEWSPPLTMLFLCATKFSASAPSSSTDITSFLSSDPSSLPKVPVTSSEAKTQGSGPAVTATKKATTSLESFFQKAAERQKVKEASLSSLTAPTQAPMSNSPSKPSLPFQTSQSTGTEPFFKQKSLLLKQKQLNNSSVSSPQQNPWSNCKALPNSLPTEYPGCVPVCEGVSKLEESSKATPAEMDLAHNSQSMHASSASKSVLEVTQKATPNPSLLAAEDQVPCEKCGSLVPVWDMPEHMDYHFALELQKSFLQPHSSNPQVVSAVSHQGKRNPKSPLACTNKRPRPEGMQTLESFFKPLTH
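Fluorescent replication assay: 50 nM final substrate added after a 15 min room-temperature compound preincubation with 10 nM enzyme. Signal taken at 0 min and again at 10 min.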
An asterisk follows results filed as active; ? = inconclusive; . = no result given; [ ] = remark or other dose. Only some compounds are listed: those with a hit (about 2.4% of all), similar ones and a draw of the others. The call rests on the fitted dose curve; in most records, active means well fitted curve in the direction sought with a large enough effect; inconclusive means small, poorly fitted or top-dose-only effect, or another doubt; inactive means no such curve, though single readings can be large; an effect the other way counts as inactive or inconclusive. Potency means the concentration at half of the fitted maximal effect.

SMILES	TDP1 block	POLB inh	FEN1 inhibitor	POLI inh	POLK inh	POLH inh
O=C(O)c1cccc(NS(=O)(=O)c2ccc(Oc3ccc(S(=O)(=O)Nc4cccc(C(=O)O)c4)cc3)cc2)c1	.	.	-5%	30%	-21%	-11%
Cn1nc(-c2ccc(Cl)cc2)c2cc(C(=O)NCCN3CCOCC3)sc21	9%	-6%	-18%	?	-3%	11%
CCCCNC(=O)c1sc(=S)n2c1[nH]c(=O)c1ccc(C(=O)NCCc3ccc(OC)c(OC)c3)cc12	-4%	?	-25%	14µM*	?	18µM*
COc1ccc2[nH]c3nc(SCC(=O)Nc4ccc5c(c4)OCO5)nnc3c2c1	-5%	22µM*	4%	?	-3%	?
O=C(/C=C/c1ccccc1)c1ccc2ccccc2c1	.	.	3%	22µM*	-12%	-17%
Cc1ccc(C(=O)OCC(=O)Nc2ccccc2)cc1S(=O)(=O)N1CCCCC1	.	.	-16%	?	?	-22%
CCS(=O)(=O)N1CCc2cc(C(=O)Nc3cccc(C)c3C)ccc21	11%	-21%	-1%	-5%	-4%	0%
O=c1c2ccccc2cnn1Cc1nnc(-c2cccs2)o1	0%	45µM*	-3%	?	-9%	-7%
COCCOC(=O)c1[nH]c2c(c1C)C(=O)CC(c1ccc(F)cc1)C2 (stereo unspecified)	5%	?	-8%	5%	-2%	-13%
Cc1noc(C)c1C(=O)OCC(=O)Nc1ncc(Cl)c(C)c1Cl	.	.	-1%	?	-18%	20µM*
COC(=O)C(N)Cc1ccc(O)cc1 (stereo unspecified)	-2%	-1%	2%	-21%	1%	-10%
O=C(C[n+]1ccccc1Br)c1ccc2c(c1)CCCC2	.	.	-21%	71µM*	?	.
Cc1ccc(NC(=O)Cn2ncc(Cl)c(Cl)c2=O)cc1S(=O)(=O)N1CCCCC1	-1%	.	-12%	50µM*	?	-11%
CC(=O)Nc1cccc(S(=O)(=O)N2CCN(S(=O)(=O)c3c(F)cccc3F)CC2)c1	0%	.	.	.	.	.
Fc1ccc(-n2cc(-c3ccccc3)c3c(=S)nc[nH]c32)cc1	5%	4%	-12%	79µM*	?	-29%
O=C(NCCc1ccccc1)c1ccc(=O)[nH]c1	6%	3%	-4%	1%	-8%	3%
COc1cc(/C=C2\SC(=S)N(NC(C)=O)C2=O)ccc1OC(=O)c1ccco1	5%	.	14%	73%	0%	2%
COCCN(CC(=O)Nc1cccc(C)c1C)C(=O)c1cc2c(s1)CCC2	22µM*	.	7%	89µM*	?	?
COc1ccccc1N1CCN(C(=O)c2oc3ccccc3c2N)CC1	5%	26%	-17%	19%	-2%	-18%
CN(C)[C@H]1C(=O)C(C(=O)NCN2CCCC2)=C(O)[C@]2(O)C(=O)C3=C(O)c4c(O)cccc4[C@@](C)(O)[C@H]3C[C@@H]12	?	.	.	.	4.7µM*	.
CCOc1ccc(-n2ccnc2SCC(=O)Nc2nc3ccc(C)cc3s2)cc1	-1%	25µM*	16%	6%	-9%[60.1 µM]	89µM*
Cc1ccc(NC(=O)CCN2C(=O)c3ccccc3Sc3ncccc32)c(Cl)c1	5%	-25%	-3%	-13%	-6%	9%
COc1ccc(C2Nc3ccccc3C(=O)N2Cc2ccccc2)cc1COc1ccc(NC(=O)c2ccccc2)cc1 (stereo unspecified)	0%	.	.	.	.	.
